PABP FP inh: blocks human PABP binding to poly(A) RNA; P11940; fluorescence polarization; calls only at 35 µM; actives 1% (n = 290,000); AID 2014;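 also: calls also rest on retests at 20 µM and on dose response follow-up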
PERK inhibitor: blocks human PERK kinase; inhibition, % at 5.6 µM; AID 1416; actives 0.17% (n = 220,000); CHO PERK-DD fusion, SEAP luminescence translation reporter; Q9NZJ5;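 active = inhibition above the mean inhibition of all tested compounds plus 3 SD, set separately per screening campaign, cut at about 2.9% in these data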;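 also: PERK kinase domain activated by AP20187 dimerizer at 100 nM; 0% = DMSO with dimerizer and 100% = rapamycin at 8.4 µM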
eIF4E-4G inh: eIF4E/eIF4G interaction inhibition in translation initiation | TR-FRET eIF4E-eIF4GI(517-606) binding, 2 h | inhibition, % at 21.7 µM | actives 0.37% (n = 220,000);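 active = inhibition above about 30%, limit read from the data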;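 also: 0% = full FRET control wells and 100% = background wells lacking eIF4GI fragment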
PABP1 MLLE inh: inhibitors of microRNA-mediated deadenylation, human PABP1 MLLE binding; AID 588489; inhibition, % at 20 µM; GST-MLLE / FITC-PAM2 fluorescence polarization; actives 0.36% (n = 360,000); in the data active = inhibition above about 35%, passing the limit was not always enough;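 also: plate controls were DMSO wells with GST-MLLE for no effect and wells lacking GST-MLLE protein for full effect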
eIF4H inh: inhibitors of RNA binding by human eIF4H; Q15056; eIF4H fluorescence polarization binding assay; inhibition, % at 35 µM; actives 0.94% (n = 290,000);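 also: calls also rest on retests at 20 µM and on dose response follow-up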
* = called active by the depositor; i = inactive; ? = inconclusive; / = no result shown; + = active, no number; [ ] = dose if it differs, or a comment. Compounds with a hit are over-represented: about 1.6% of the library has one in this group of screens. Unless noted, no rule for the calls is given here.

SMILES	PABP FP inh	PERK inhibitor	eIF4E-4G inh	PABP1 MLLE inh	eIF4H inh
COc1ccc(Br)cc1C1NC(=O)c2c(sc3c2CCN(C)C3)N1 (centres undefined)	+	/	/	-32.8	99.6*
OCc1nc2nc(Cl)c(Cl)nc2[nH]1	+	0.3	6.8	9.8	51.9*
O=C1CC(Sc2ncccn2)C(=O)N1c1ccccc1C(F)(F)F (centres undefined)	i	0.1	9.7	24.6	-0.4
O=C1C(Cl)=C(N2CCN(Cc3ccccc3)CC2)C(=O)N1Cc1ccccc1	i	-0.7	-3.5	64.8*	18.0
Cc1cc(C)nc(N/N=C/c2cc3c(cc2[N+](=O)[O-])OCO3)n1	+	1.8	-2.4	8.2	54.8*
Cc1cccn2c(=O)c3cc(S(=O)(=O)c4ccc(F)cc4)c(=N)n(Cc4ccco4)c3nc12	+	-2.0	17.1	-9.2	83.2*
O=C1C=C(N(CCO)Cc2ccccc2)c2ccccc2C1=O	i	0.0	-0.9	6.9	-0.2
Cc1ccc([N+](=O)[O-])cc1NC(=O)Cc1cccs1	i	1.4	37.0*	-14.0	37.4
Cc1nnc(SCC(=O)NNC(=O)c2ccccc2)n1Cc1ccccc1	/	/	/	-5.9	/
O=C(O)c1ccc(N/N=C/c2ccc(-c3ccc(Cl)cc3Cl)o2)cc1	+	1.8	8.6	-4.8	76.3
NC(=O)c1ncn([C@@H]2O[C@H](CNCc3cccc(OC4CCCC4)c3)[C@@H](O)[C@H]2O)n1	/	/	/	21.9	/
Cc1cc[n+](-c2nc3ccccc3nc2[N-]S(=O)(=O)c2ccccc2)cc1	+	1.7	-1.2	15.5	50.6*
CC(=O)c1c(NC(=O)c2ccccc2)[nH]c(-c2ccccc2)nc1=S	i	1.9	-3.2	38.5*	0.2
COc1ccc(N2CCN(CCNC(=O)c3ccc4c(c3)[nH]c(=S)n3c5ccccc5nc43)CC2)cc1	i	-0.1	13.8	-91.0	4.8
COc1ccccc1NC(=O)c1c(N=Cc2cccc([N+](=O)[O-])c2)cnn1C	i	0.8	45.8*	-4.2	-2.6
COc1ccccc1Nc1nc(N)nc(CN2CCCCC2)n1	+	0.4	1.7	-10.1	2.7*
O=C(Nc1ccc(-n2nncc2-c2ccco2)cc1)c1cccc(F)c1	i	-1.1	-0.1	10.8	-19.6
NC(=O)c1c(NC(=O)C2CCCO2)sc2c1CCCCC2 (centres undefined)	i	1.5	11.8	40.9*	12.2
COc1ccccc1NC(=O)COc1cccc2c1CCNC2=O	/	/	/	1.8	/
Cc1ccc2nc(CN(C)C(=O)[C@H]3O[C@@H](n4ccc(N)nc4=O)[C@H](O)[C@@H]3O)[nH]c2c1	/	/	/	2.6	/
S=c1[nH]nc(-c2ccccc2)n1/N=C/c1ccc(Cl)cc1	i	/	/	-81.2	3.9
COc1cc(/C=C(\CC(=O)O)c2nc3ccccc3s2)cc(OC)c1O	i	1.5	0.2	-8.4	-3.9
Cc1cc2c(N)cccc2nn1	+	0.7	-0.8	13.8	96.2*
O=C(O)Cn1c(O)c(C2=c3ccccc3=NC2=O)sc1=O	i	/	/	6.4	4.1
COc1cccc(N2CCN(CC(=O)NC(=O)NCc3ccco3)CC2)c1	+	1.3	5.6	-16.0	88.3
SMILES	PABP FP inh	PERK inhibitor	eIF4E-4G inh	PABP1 MLLE inh	eIF4H inh
CCOc1ccc2c(c1)n([O-])c1c([n+]2=O)CCCC1	i	1.6	-1.4	42.6*	-2.7
Cc1ccc(/C=[N+](/C)[O-])cc1	?	1.6	0.2	8.3	-5.6
O=C(NC(=S)Nc1ccc(S(=O)(=O)N2CCCCC2)cc1)c1cccs1	i	0.0	2.0	44.1*	2.0
O=C(c1c(F)cccc1F)N1CCCC(c2nc(-c3cccs3)no2)C1 (centres undefined)	i	/	/	1.0	13.3
CCn1cc(CN2CCN(CCc3ccccc3)C(CCO)C2)c(C)n1 (centres undefined)	i	-0.2	0.1	-1.1	-13.3
O=C(CSc1nc2ccccc2s1)c1cc2ccccc2o1	+	0.9	2.9	-9.8	59.7*
CC(C)C(=O)Nc1ccc(NC(=O)c2cccc3c(Br)cccc23)cc1	i	/	/	4.0	3.6
CCOC(=O)C1=C(C)NC(C)=C(C(=O)OCC)C1c1ccc(OC)c(OC)c1	/	/	/	3.9	/
Cc1nc(S/C(=C\c2ccc(-c3ccc(C(=O)O)c(Cl)c3)o2)C(=O)O)n[nH]1	+	0.0	9.6	-78.1	74.8*
CCN(CC(=O)Nc1ccc(OC)cc1)C(=O)CSCc1c(C)noc1C	/	/	/	157.9*	/
